Test results as given in PMC7862700, “An all-to-all approach to the identification of sequence-specific readers for epigenetic DNA modifications on cytosine”.

How the values were obtained:
Assay in all cases: DAPPL (digital affinity profiling via proximity ligation, sequencing); 10 mM Tris-HCl pH 7.5, 50 mM NaCl, 1 mM DTT, 4% glycerol, room temperature, 30 min; GST-TFs on glutathione beads, 16-mer random dsDNA library, 0.1% formaldehyde crosslink after washing; high values mean tight binding
Conditions in all cases: protein: recombinant; tags: N-terminal GST; dsDNA, one strand shown
[1] = target: T1, ERF (Homo sapiens, UniProt P50548 1-548)
T1 sequence: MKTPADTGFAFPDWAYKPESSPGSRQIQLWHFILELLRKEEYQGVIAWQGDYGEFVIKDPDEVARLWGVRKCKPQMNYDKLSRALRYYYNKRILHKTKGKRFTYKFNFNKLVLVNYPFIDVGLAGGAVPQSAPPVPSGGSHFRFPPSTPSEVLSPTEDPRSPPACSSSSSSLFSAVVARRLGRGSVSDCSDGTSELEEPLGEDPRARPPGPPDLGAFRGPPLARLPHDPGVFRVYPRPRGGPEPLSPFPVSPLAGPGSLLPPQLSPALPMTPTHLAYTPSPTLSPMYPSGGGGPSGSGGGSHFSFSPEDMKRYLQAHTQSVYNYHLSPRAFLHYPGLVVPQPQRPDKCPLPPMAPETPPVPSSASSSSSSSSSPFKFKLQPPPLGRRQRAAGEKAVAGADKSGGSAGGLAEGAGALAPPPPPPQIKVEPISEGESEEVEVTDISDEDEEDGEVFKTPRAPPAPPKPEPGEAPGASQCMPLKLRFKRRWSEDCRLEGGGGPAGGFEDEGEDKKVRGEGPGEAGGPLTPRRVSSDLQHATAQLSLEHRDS
Summary of the method: (§1)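 After expression in yeast as GST fusions, human transcription factors were bound to glutathione beads, DNA-barcoded and mixed with a tag-only sample. The pools were incubated with 200 nmole of a 16-mer random double-stranded DNA library in Tris/NaCl/DTT/glycerol buffer (30 min, room temperature), washed and crosslinked with 0.1% formaldehyde. Proximity ligation with BsaI/T4 ligase ran for 1 h at 37 °C, before PCR amplification and sequencing on an Illumina NextSeq500. Binding signal is a hexamer's read frequency for a factor divided by its frequency for the tag-only sample.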

[2] = target: T2, ETV3L (Homo sapiens, UniProt Q6ZN32 1-361)
T2 sequence: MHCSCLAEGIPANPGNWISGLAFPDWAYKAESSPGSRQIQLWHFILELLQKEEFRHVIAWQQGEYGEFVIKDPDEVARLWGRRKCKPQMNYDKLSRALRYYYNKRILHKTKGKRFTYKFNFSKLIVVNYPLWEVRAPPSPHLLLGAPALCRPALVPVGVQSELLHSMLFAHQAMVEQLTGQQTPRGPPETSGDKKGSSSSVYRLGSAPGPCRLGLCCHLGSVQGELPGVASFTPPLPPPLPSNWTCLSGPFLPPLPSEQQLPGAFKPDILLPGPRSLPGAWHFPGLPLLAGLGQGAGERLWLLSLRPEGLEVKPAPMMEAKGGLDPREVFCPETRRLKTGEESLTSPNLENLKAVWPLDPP
Summary of the method: as §1

[3] = target: T3, ETS2 (Homo sapiens, UniProt P15036 1-469)
T3 sequence: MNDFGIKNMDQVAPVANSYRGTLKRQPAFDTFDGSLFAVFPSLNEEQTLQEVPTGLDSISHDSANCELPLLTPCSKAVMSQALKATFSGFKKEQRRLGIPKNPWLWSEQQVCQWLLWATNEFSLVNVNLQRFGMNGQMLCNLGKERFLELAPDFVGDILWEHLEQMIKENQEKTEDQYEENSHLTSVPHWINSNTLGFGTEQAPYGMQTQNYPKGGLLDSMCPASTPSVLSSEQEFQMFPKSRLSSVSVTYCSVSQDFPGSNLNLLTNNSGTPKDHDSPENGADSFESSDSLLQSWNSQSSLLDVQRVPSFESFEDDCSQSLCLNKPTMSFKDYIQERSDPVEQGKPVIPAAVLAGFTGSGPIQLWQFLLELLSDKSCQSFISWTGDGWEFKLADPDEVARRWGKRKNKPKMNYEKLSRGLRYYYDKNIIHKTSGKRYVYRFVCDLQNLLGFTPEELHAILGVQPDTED
Summary of the method: as §1

[4] = target: T4, SPDEF (Homo sapiens, UniProt O95238 1-335)
T4 sequence: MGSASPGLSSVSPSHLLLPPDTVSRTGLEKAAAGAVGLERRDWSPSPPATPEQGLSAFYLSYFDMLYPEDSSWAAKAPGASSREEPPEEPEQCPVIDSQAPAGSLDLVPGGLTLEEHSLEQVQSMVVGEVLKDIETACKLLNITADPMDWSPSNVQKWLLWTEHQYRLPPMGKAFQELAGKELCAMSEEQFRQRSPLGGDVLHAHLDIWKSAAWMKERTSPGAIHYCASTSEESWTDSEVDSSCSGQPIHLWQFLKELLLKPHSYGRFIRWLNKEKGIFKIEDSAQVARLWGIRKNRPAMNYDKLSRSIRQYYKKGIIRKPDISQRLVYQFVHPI
Summary of the method: as §1

[5] = target: T5, ETV7 (Homo sapiens, UniProt Q9Y603 1-341)
T5 sequence: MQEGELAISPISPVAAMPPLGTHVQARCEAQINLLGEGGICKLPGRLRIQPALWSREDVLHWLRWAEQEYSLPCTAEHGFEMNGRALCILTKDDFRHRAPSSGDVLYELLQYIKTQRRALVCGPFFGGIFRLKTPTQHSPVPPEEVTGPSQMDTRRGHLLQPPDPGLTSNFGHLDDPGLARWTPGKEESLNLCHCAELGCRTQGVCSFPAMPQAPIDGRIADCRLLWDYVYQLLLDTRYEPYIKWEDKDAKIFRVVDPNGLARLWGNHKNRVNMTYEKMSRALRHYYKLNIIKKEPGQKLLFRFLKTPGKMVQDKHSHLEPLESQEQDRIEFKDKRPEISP
Summary of the method: as §1

[6] = target: T6, ELF5 (Homo sapiens, UniProt Q9UKW6-2 1-255)
T6 sequence: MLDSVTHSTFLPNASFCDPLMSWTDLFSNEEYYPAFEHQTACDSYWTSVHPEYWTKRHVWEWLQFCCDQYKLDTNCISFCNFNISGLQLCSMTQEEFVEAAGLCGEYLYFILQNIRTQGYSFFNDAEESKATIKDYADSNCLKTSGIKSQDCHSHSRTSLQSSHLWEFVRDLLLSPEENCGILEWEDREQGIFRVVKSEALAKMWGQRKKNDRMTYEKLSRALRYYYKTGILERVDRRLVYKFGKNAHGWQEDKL
Summary of the method: as §1

[7] = target: T7, ETV3 (Homo sapiens, UniProt P41162-2 1-143)
T7 sequence: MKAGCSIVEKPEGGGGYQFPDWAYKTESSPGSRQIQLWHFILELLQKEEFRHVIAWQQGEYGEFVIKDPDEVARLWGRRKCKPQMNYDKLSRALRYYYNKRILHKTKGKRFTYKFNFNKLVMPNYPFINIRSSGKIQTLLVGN
Summary of the method: as §1

[8] = target: ETV6 (Homo sapiens, UniProt P41212 1-452)
Summary of the method: as §1

ETV6, sequence (P41212 whole entry): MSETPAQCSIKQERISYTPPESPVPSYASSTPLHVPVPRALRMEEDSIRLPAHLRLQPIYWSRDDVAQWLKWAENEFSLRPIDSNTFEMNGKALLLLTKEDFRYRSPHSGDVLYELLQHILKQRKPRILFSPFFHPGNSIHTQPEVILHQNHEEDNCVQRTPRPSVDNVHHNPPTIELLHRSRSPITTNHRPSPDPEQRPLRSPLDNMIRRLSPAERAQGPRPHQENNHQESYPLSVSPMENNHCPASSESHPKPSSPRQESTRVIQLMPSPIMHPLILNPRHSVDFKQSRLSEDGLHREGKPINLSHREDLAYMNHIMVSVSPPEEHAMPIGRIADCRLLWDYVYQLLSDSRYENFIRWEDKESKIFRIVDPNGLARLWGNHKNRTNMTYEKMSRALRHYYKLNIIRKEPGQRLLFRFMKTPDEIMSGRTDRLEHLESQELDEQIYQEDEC

Sequence	binding signal [1]	binding signal [2]	binding signal [3]	binding signal [4]	binding signal [5]	binding signal [6]	binding signal [7]	binding signal [8]
CTTGAT	1.47 fold enrichment (6-mer frequency, TF over GST control)	1.42 fold enrichment (6-mer frequency, TF over GST control)	1.35 fold enrichment (6-mer frequency, TF over GST control)	1.34 fold enrichment (6-mer frequency, TF over GST control)	1.28 fold enrichment (6-mer frequency, TF over GST control)	1.39 fold enrichment (6-mer frequency, TF over GST control)	1.35 fold enrichment (6-mer frequency, TF over GST control)	1.24 fold enrichment (6-mer frequency, TF over GST control)
TCTTAC	1.29 fold enrichment (6-mer frequency, TF over GST control)	1.3 fold enrichment (6-mer frequency, TF over GST control)	1.21 fold enrichment (6-mer frequency, TF over GST control)	1.36 fold enrichment (6-mer frequency, TF over GST control)	1.31 fold enrichment (6-mer frequency, TF over GST control)	1.24 fold enrichment (6-mer frequency, TF over GST control)	1.27 fold enrichment (6-mer frequency, TF over GST control)	1.33 fold enrichment (6-mer frequency, TF over GST control)
TCTAAT	1.26 fold enrichment (6-mer frequency, TF over GST control)	1.14 fold enrichment (6-mer frequency, TF over GST control)	1.21 fold enrichment (6-mer frequency, TF over GST control)	1.21 fold enrichment (6-mer frequency, TF over GST control)	1.07 fold enrichment (6-mer frequency, TF over GST control)	1.11 fold enrichment (6-mer frequency, TF over GST control)	1.05 fold enrichment (6-mer frequency, TF over GST control)	1.2 fold enrichment (6-mer frequency, TF over GST control)
CAACTT	1.44 fold enrichment (6-mer frequency, TF over GST control)	1.51 fold enrichment (6-mer frequency, TF over GST control)	1.6 fold enrichment (6-mer frequency, TF over GST control)	1.49 fold enrichment (6-mer frequency, TF over GST control)	1.37 fold enrichment (6-mer frequency, TF over GST control)	1.61 fold enrichment (6-mer frequency, TF over GST control)	1.55 fold enrichment (6-mer frequency, TF over GST control)	1.62 fold enrichment (6-mer frequency, TF over GST control)
TGTCTT	1.28 fold enrichment (6-mer frequency, TF over GST control)	1.32 fold enrichment (6-mer frequency, TF over GST control)	1.28 fold enrichment (6-mer frequency, TF over GST control)	1.28 fold enrichment (6-mer frequency, TF over GST control)	1.25 fold enrichment (6-mer frequency, TF over GST control)	1.39 fold enrichment (6-mer frequency, TF over GST control)	1.38 fold enrichment (6-mer frequency, TF over GST control)	1.16 fold enrichment (6-mer frequency, TF over GST control)
GCACTT	1.61 fold enrichment (6-mer frequency, TF over GST control)	1.84 fold enrichment (6-mer frequency, TF over GST control)	1.76 fold enrichment (6-mer frequency, TF over GST control)	1.91 fold enrichment (6-mer frequency, TF over GST control)	1.92 fold enrichment (6-mer frequency, TF over GST control)	1.88 fold enrichment (6-mer frequency, TF over GST control)	1.94 fold enrichment (6-mer frequency, TF over GST control)	2 fold enrichment (6-mer frequency, TF over GST control)
CTGAAC	1.33 fold enrichment (6-mer frequency, TF over GST control)	1.3 fold enrichment (6-mer frequency, TF over GST control)	1.32 fold enrichment (6-mer frequency, TF over GST control)	1.47 fold enrichment (6-mer frequency, TF over GST control)	1.21 fold enrichment (6-mer frequency, TF over GST control)	1.41 fold enrichment (6-mer frequency, TF over GST control)	1.47 fold enrichment (6-mer frequency, TF over GST control)	1.29 fold enrichment (6-mer frequency, TF over GST control)
AATAAT	1.52 fold enrichment (6-mer frequency, TF over GST control)	1.35 fold enrichment (6-mer frequency, TF over GST control)	1.42 fold enrichment (6-mer frequency, TF over GST control)	1.21 fold enrichment (6-mer frequency, TF over GST control)	1.23 fold enrichment (6-mer frequency, TF over GST control)	1.29 fold enrichment (6-mer frequency, TF over GST control)	1.27 fold enrichment (6-mer frequency, TF over GST control)	1.34 fold enrichment (6-mer frequency, TF over GST control)
TCCAAC	1.2 fold enrichment (6-mer frequency, TF over GST control)	1.18 fold enrichment (6-mer frequency, TF over GST control)	1.25 fold enrichment (6-mer frequency, TF over GST control)	1.28 fold enrichment (6-mer frequency, TF over GST control)	1.32 fold enrichment (6-mer frequency, TF over GST control)	1.12 fold enrichment (6-mer frequency, TF over GST control)	1.2 fold enrichment (6-mer frequency, TF over GST control)	1.14 fold enrichment (6-mer frequency, TF over GST control)
TTTTGT	1.33 fold enrichment (6-mer frequency, TF over GST control)	1.34 fold enrichment (6-mer frequency, TF over GST control)	1.29 fold enrichment (6-mer frequency, TF over GST control)	1.35 fold enrichment (6-mer frequency, TF over GST control)	1.22 fold enrichment (6-mer frequency, TF over GST control)	1.33 fold enrichment (6-mer frequency, TF over GST control)	1.34 fold enrichment (6-mer frequency, TF over GST control)	1.24 fold enrichment (6-mer frequency, TF over GST control)
CGATCT	1.17 fold enrichment (6-mer frequency, TF over GST control)	1.32 fold enrichment (6-mer frequency, TF over GST control)	1.32 fold enrichment (6-mer frequency, TF over GST control)	1.25 fold enrichment (6-mer frequency, TF over GST control)	1.42 fold enrichment (6-mer frequency, TF over GST control)	1.27 fold enrichment (6-mer frequency, TF over GST control)	1.24 fold enrichment (6-mer frequency, TF over GST control)	1.2 fold enrichment (6-mer frequency, TF over GST control)
TATTAA	1.22 fold enrichment (6-mer frequency, TF over GST control)	1.18 fold enrichment (6-mer frequency, TF over GST control)	1.17 fold enrichment (6-mer frequency, TF over GST control)	1.18 fold enrichment (6-mer frequency, TF over GST control)	1.15 fold enrichment (6-mer frequency, TF over GST control)	1.13 fold enrichment (6-mer frequency, TF over GST control)	1.16 fold enrichment (6-mer frequency, TF over GST control)	1.12 fold enrichment (6-mer frequency, TF over GST control)
AATGGC	1.25 fold enrichment (6-mer frequency, TF over GST control)	1.3 fold enrichment (6-mer frequency, TF over GST control)	1.39 fold enrichment (6-mer frequency, TF over GST control)	1.29 fold enrichment (6-mer frequency, TF over GST control)	1.32 fold enrichment (6-mer frequency, TF over GST control)	1.44 fold enrichment (6-mer frequency, TF over GST control)	1.41 fold enrichment (6-mer frequency, TF over GST control)	1.51 fold enrichment (6-mer frequency, TF over GST control)
ATTCCG	1.58 fold enrichment (6-mer frequency, TF over GST control)	1.74 fold enrichment (6-mer frequency, TF over GST control)	1.78 fold enrichment (6-mer frequency, TF over GST control)	1.85 fold enrichment (6-mer frequency, TF over GST control)	1.62 fold enrichment (6-mer frequency, TF over GST control)	2.17 fold enrichment (6-mer frequency, TF over GST control)	1.89 fold enrichment (6-mer frequency, TF over GST control)	1.78 fold enrichment (6-mer frequency, TF over GST control)
CTACTG	1.4 fold enrichment (6-mer frequency, TF over GST control)	1.37 fold enrichment (6-mer frequency, TF over GST control)	1.34 fold enrichment (6-mer frequency, TF over GST control)	1.21 fold enrichment (6-mer frequency, TF over GST control)	1.26 fold enrichment (6-mer frequency, TF over GST control)	1.32 fold enrichment (6-mer frequency, TF over GST control)	1.16 fold enrichment (6-mer frequency, TF over GST control)	1.24 fold enrichment (6-mer frequency, TF over GST control)
